High-throughput results: PubChem BioAssay, National Center for Advancing Translational Sciences (NCATS)
Many of the other results were omitted from the sample, so hits are more common in it than they were.
HTT prom inh: inhibitors of huntingtin promoter activity | HEK293 HTT promoter firefly luciferase reporter, 24 h | Potency, µM (doses to about 57.5 µM), inactives show at the top dose activity change, negative = inhibition, actives largely listed as inhibitors | 48,000 compounds, 0.93% hits | AID 1508623; also: nearly all actives have a fitted effect of over 50% in size
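HEK293 Fluc reporter, 2,500 cells/well, 24 h pre-culture; cpds up to 57.5 uM final, 24 h 37 degrees C; Dual-Glo, 10 min RT; normalized vehicle = 0%, zero RLU = -100%.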
NTMT1 inhibitor: NTMT1 methyltransferase inhibition. Q9BV86. NTMT1 MTase-Glo SAH luminescence, purified enzyme. Potency, µM (highest dose often 114 µM), inactives show at the highest dose activity change, negative = inhibition, usual class: inhibitors. 59,000 compounds, 2.5% hits;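 also: plate controls were DMSO vehicle for no effect and no enzyme for full effect; nearly all actives have a fitted effect of over 65% in size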
Target sequence (Q9BV86 whole entry, looked up): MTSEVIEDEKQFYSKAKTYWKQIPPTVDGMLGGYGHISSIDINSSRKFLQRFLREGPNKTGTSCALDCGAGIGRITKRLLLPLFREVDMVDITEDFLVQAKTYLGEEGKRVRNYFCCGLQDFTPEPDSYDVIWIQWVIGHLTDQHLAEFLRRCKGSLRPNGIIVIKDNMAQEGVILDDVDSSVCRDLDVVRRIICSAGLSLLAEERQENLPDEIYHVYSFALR
HTT-AS promoter: activators of huntingtin-antisense promoter activity | Potency, µM (series often up to 57.5 µM), without a hit: top-dose activity change, positive = activation, most hits filed as activators | 48,000 compounds, 0.24% hits | HEK293 HTT-AS promoter firefly luciferase reporter, 24 h; response scale: percent change from vehicle, -100% = no light; also: nearly all actives have a fitted effect of over 55% in size
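HEK293 Fluc reporter, 2,500 cells/well, 24 h pre-culture; cpds up to 57.5 uM final, 24 h 37 degrees C; Dual-Glo, 10 min RT; normalized vehicle = 0%, zero RLU = -100%.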
Numbers without * were called inactive; ! = a repeat was not active; [ ] = another dose, or the depositor's remark. Calls follow the shape of the dose curve; as a rule, active = well fitted curve in the direction sought with a large enough effect; inconclusive = small, poorly fitted or top-dose-only effect, or another doubt; inactive = no such curve, though single readings can be large; an effect the other way counts as inactive or inconclusive. Potency is read from the fitted curve at half-maximal effect.

How did O=C1NC(=O)/C(=C/c2ccc(-c3ccc(F)cc3O)o2)S1 do in these assays?
NTMT1 inhibitor: 35µM*

How did CCOc1ccc(CCNC(=O)CCc2c(C)nc3c(-c4ccccc4)c(C)nn3c2C)cc1OCC do in these assays?
HTT prom inh: -5%; NTMT1 inhibitor: 3%; HTT-AS promoter: 0%

How did N=C1S/C(=C\c2ccc(-c3ccc4c(c3)C(=O)NC4=O)o2)C(=O)N1c1ccc(Br)cc1 do in these assays?
NTMT1 inhibitor: -13%[57.5 µM]

What do the screens show for `COC(=O)N(C)c1c(N)nc(-c2nn(Cc3ccccc3F)c3ncccc23)nc1N`?
NTMT1 inhibitor: -2%[57.5 µM]

Results for CC(C)OC(=O)OCOP(=O)(COC(C)Cn1cnc2c(N)ncnc21)OCOC(=O)OC(C)C (stereo not given) ?
NTMT1 inhibitor: 12%

Results for CCN(CC)CCOc1ccc(Nc2ncc3cc(-c4c(Cl)cccc4Cl)c(=O)n(C)c3n2)cc1 ?
HTT prom inh: inconclusive; NTMT1 inhibitor: 79µM*!; HTT-AS promoter: -33%

How did CO[C@H]1C[C@@H]2CC[C@@H](C)[C@@](O)(O2)C(=O)C(=O)N2CCCC[C@H]2C(=O)O[C@H]([C@H](C)C[C@@H]2CC[C@@H](OP(C)(C)=O)[C@H](OC)C2)CC(=O)[C@H](C)/C=C(\C)[C@@H](O)[C@@H](OC)C(=O)[C@H](C)C[C@H](C)/C=C/C=C/C=C/1C do in these assays?
NTMT1 inhibitor: 5%[29.8 µM]

How did O=S(=O)(c1cccc(Cl)c1)N1CCN(S(=O)(=O)c2ccc3c(c2)OCCO3)CC1 do in these assays?
NTMT1 inhibitor: -5%

What do the screens show for `CC(=O)Nc1ccc(CNc2ncnc3ccc(-c4c(C)noc4C)cc23)cc1`?
NTMT1 inhibitor: 0%[57.5 µM]

How did O=C(Nc1ccc(Br)cc1)c1ccc(Br)c(S(=O)(=O)N2CCCCC2)c1 do in these assays?
HTT prom inh: 13µM*; NTMT1 inhibitor: 1%; HTT-AS promoter: -26%

What do the screens show for `CCN1C(=O)c2ccccc2Sc2ccc(NC(=O)c3ccc(Cl)cc3)cc21`?
HTT prom inh: -15%[11.5 µM]; NTMT1 inhibitor: -8%; HTT-AS promoter: -5%

What do the screens show for `COc1ccc(Nc2ncnc3c2cnn3-c2cc(Cl)ccc2C)cc1OC`?
HTT prom inh: -30%; NTMT1 inhibitor: inconclusive; HTT-AS promoter: 0%

How did COc1cccc(-c2nc(CS(=O)(=O)CC(=O)N3CCN(c4ccccc4)CC3)c(C)o2)c1 do in these assays?
HTT prom inh: inconclusive; NTMT1 inhibitor: 2%; HTT-AS promoter: -26%

How did CC(C)c1ccccc1-c1ncc(F)c(NC2(c3ccc(-c4cccnc4)cc3)CC2)n1 do in these assays?
NTMT1 inhibitor: 13%

How did Nc1ncnc2nc[nH]c12 do in these assays?
HTT prom inh: 15%; NTMT1 inhibitor: inconclusive; HTT-AS promoter: -2%

Results for CCc1ccc(-c2nc3cc(NC(=O)c4cc5ccccc5cc4OC)ccc3o2)cc1 ?
HTT prom inh: -22%; NTMT1 inhibitor: 5%; HTT-AS promoter: -7%

How did O=[S+]([O-])(Nc1ccc(C2CCNCC2)cc1)c1ccc(NCc2ccc(Br)cc2O)cc1 do in these assays?
NTMT1 inhibitor: 50µM*

Results for Cc1cccc(-n2c3nc(=O)n(C)c(=O)c-3cc3ccc(Cl)cc32)c1C ?
HTT prom inh: -8%; NTMT1 inhibitor: -15%; HTT-AS promoter: -10%

What do the screens show for `CCOc1ccc(NC(=O)c2ccc(F)c(S(=O)(=O)N(CC)Cc3ccccc3)c2)cc1`?
HTT prom inh: 2µM*; NTMT1 inhibitor: 3%; HTT-AS promoter: -40%

What do the screens show for `Cc1ccc(-c2nc3ccccn3c2Nc2ccc3c(c2)OCO3)cc1`?
HTT prom inh: -8%; NTMT1 inhibitor: inconclusive; HTT-AS promoter: -2%

Results for Nc1ncnc2c1c(-c1ccc(Cl)cc1)nn2-c1cccc(-c2cnnn2Cc2cccc(-c3ccccc3)c2)c1 ?
NTMT1 inhibitor: 7%[57.5 µM]

How did O=C(NCCCCN1CCN(c2cccc(Cl)c2Cl)CC1)c1cc2ccccc2s1 do in these assays?
NTMT1 inhibitor: 22%[57.5 µM]

What do the screens show for `COc1cccc(C2=CC(c3ccccc3F)n3ncc(C(=O)Nc4ccc(F)cc4)c3N2)c1` (stereo not given)?
HTT prom inh: inconclusive; NTMT1 inhibitor: 22µM*; HTT-AS promoter: -31%

How did C[N+]1(CC2COC(c3ccccc3)(C3CCCCC3)O2)CCCCC1 (stereo not given) do in these assays?
HTT prom inh: 4%; NTMT1 inhibitor: 16µM*; HTT-AS promoter: 1%

How did COc1ccccc1OCC(=O)NC1CC(=O)N(c2ccc3c(c2)OCCO3)C1 (stereo not given) do in these assays?
HTT prom inh: -11%; NTMT1 inhibitor: 2%; HTT-AS promoter: -10%

What do the screens show for `Cc1ccc(C2=CC(c3ccc(Cl)cc3)n3nc(-c4ccc(C)cc4)nc3N2)cc1` (stereo not given)?
HTT prom inh: inconclusive; NTMT1 inhibitor: 17%; HTT-AS promoter: -33%

How did CC(=O)c1c(C)cccc1O[C@@H]1O[C@H](CO)[C@@H](O)[C@H](O)[C@H]1O do in these assays?
NTMT1 inhibitor: 8%[29.8 µM]

Results for CC(C)(C)c1ccc(S(=O)(=O)Nc2ccc(-n3ccnc3)cc2)cc1 ?
NTMT1 inhibitor: 23%

Results for CC(C)N(Cc1ccccc1)C(=O)c1cc2ccc3cccnc3c2[nH]1 ?
HTT prom inh: inconclusive; NTMT1 inhibitor: -3%; HTT-AS promoter: -25%

Results for Cc1[nH]nc2ccc(-c3cncc(OC[C@@H](N)Cc4ccccc4)c3)cc12 ?
HTT prom inh: inconclusive; NTMT1 inhibitor: 25µM*!; HTT-AS promoter: -43%

Results for CN(C)c1ccc2c(=O)n3nc(Nc4ccc5c(c4)CCC5)sc3nc2c1 ?
NTMT1 inhibitor: 4%[57.5 µM]

How did COC(=O)C1=C(C)NC(c2ncc(F)cc2F)=N[C@H]1c1ccc(F)cc1Cl do in these assays?
NTMT1 inhibitor: 15%

What do the screens show for `CCc1cccc(NC(=O)Nc2ccc3c(c2)N(C)C(=O)c2ccccc2S3)c1`?
HTT prom inh: 32µM*; NTMT1 inhibitor: 5%; HTT-AS promoter: -38%

How did Brc1cnc2nc(SCc3ccccn3)[nH]c2c1 do in these assays?
NTMT1 inhibitor: -2%

How did CC(C)N(CCCCOCC(=O)NS(C)(=O)=O)c1cnc(-c2ccccc2)c(-c2ccccc2)n1 do in these assays?
NTMT1 inhibitor: -8%[57.5 µM]

How did COc1cc(Cl)c(C)cc1NC(=O)CSc1ncc(S(=O)(=O)c2ccc(C(C)(C)C)cc2)c(=O)[nH]1 do in these assays?
HTT prom inh: -4%; NTMT1 inhibitor: 18µM*; HTT-AS promoter: -9%

Results for Cc1cc(Nc2nc(NC(C)c3ccc(F)cc3)c(C#N)cc2F)n[nH]1 (stereo not given) ?
NTMT1 inhibitor: 2%

How did C1=C/COCc2cc(ccc2OCCN2CCCC2)Nc2nccc(n2)-c2cccc(c2)COC/1 do in these assays?
NTMT1 inhibitor: 25µM*

How did O=C(Nc1ccc2nc(SCC(=O)N3CCCC3)sc2c1)c1ccc(Br)cc1 do in these assays?
HTT prom inh: -15%; NTMT1 inhibitor: 8%; HTT-AS promoter: -17%

How did O=S(=O)(Nc1ccc(-c2cccnc2)c2cccnc12)c1cccc(C(F)(F)F)c1 do in these assays?
NTMT1 inhibitor: 14%

Results for O=C(NCCCc1ccccc1)c1cccc(-c2cc(O)c3ncccc3c2)c1 ?
NTMT1 inhibitor: 73%[57.5 µM]

Results for O=C(Cc1nnc(-c2ccncc2)s1)Nc1ccc(F)c(C(F)(F)F)c1 ?
NTMT1 inhibitor: 17%
